# The full list was thinned out, with hits kept by preference.
# ALOX12 inh – Primary qHTS assay for inhibitors of human arachidonate 12S-lipoxygenase (ALOX12): Round 2. Polyunsaturated fatty acid lipoxygenase ALOX12 (Homo sapiens), P18054. purified 12hLO, xylenol orange hydroperoxide absorbance. Potency, µM (series often up to 108 µM), for inactives: top-dose activity change, negative = inhibition, usual class: inhibitors. 580,000 compounds, 1.1% hits; note: potency is the fitted concentration of half-maximal effect
# Target sequence (P18054 whole entry, looked up): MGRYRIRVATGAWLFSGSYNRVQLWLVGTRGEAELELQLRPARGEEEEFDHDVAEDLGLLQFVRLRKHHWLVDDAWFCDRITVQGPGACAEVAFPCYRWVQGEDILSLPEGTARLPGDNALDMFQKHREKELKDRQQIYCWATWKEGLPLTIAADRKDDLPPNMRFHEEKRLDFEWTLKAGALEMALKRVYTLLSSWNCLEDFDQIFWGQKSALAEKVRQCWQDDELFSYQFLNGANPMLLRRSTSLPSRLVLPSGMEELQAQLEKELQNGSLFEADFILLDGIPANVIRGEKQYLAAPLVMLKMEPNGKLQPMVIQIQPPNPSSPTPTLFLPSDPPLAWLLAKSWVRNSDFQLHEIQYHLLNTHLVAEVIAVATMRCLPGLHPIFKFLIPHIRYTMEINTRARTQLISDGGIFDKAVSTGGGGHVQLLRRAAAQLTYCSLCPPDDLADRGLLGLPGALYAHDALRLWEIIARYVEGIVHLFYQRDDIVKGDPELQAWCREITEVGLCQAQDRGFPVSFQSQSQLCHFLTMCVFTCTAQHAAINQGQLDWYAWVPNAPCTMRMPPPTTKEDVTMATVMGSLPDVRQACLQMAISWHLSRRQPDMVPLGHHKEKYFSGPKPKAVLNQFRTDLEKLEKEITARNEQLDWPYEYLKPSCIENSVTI
#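 Purified human 12hLO at 150 nM in 25 mM Hepes, 0.01% Triton X-100, pH 7.0, preincubated 15 min at room temperature with compound. Reaction started with 40 uM arachidonic acid, 30 min at room temperature. Hydroperoxide measured by Fe-xylenol orange, 573/405 nm absorbance ratio.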
# DT40 TDP1 no CPT – qHTS for Inhibitors of human tyrosyl-DNA phosphodiesterase 1 (TDP1): qHTS in cells in absence of CPT; DT40 Tdp1-/- hTDP1 cells, no CPT, ATP luminescence, 48 h; Potency, µM (titrated, usually from 46.2 µM), for the others: top-dose activity change, negative = growth inhibition, most hits filed as inhibitors; 420,000 compounds, 15% hits; AID 686978, 2013; note: potency is the fitted concentration of half-maximal effect; nearly all actives have a fitted effect of over 55% in size
#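 No-CPT arm: Tdp1-/-;hTDP1 DT40 cells (400/well) plus compounds, incubated ≥48 hr at 37 °C. Readout CellTiter-Glo luminescence.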
# HT1080 IDH1KD tx – qHTS for induction of synthetic lethality in tumor cells producing 2HG: qHTS for the HT-1080-IDH1KD cell line | HT-1080 IDH1 knockdown viability, ATP luminescence, 48 h | Potency, µM (titrated, usually from 46.1 µM), for the others: at the top dose activity, negative = toxicity, hits mostly cytotoxic | 360,000 compounds, 2% hits | AID 686971, 2013;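 note: potency is the fitted concentration of half-maximal effect; 0% = DMSO wells and -100% = cell-free medium wells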
#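 % activity derives from luminescence (CellTiter-Glo), normalised to DMSO and no-cell wells. HT-1080-IDH1KD cells, 750/well, had 48 h compound exposure at 37 °C.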
# HT1080NT lethal – qHTS for induction of synthetic lethality in tumor cells producing 2HG: qHTS for the HT-1080-NT fibrosarcoma cell line; HT-1080-NT fibrosarcoma viability, CellTiter-Glo ATP luminescence, 48 h; Potency, µM (doses to about 46.1 µM), for the others: at the top dose activity, negative = less viability, actives largely listed as cytotoxic; 360,000 compounds, 1.6% hits;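 note: NT is the 2HG producing partner of a matched IDH1 knockdown line; potency is the fitted concentration of half-maximal effect; 0% = DMSO-treated cells and -100% = media-only wells without cells; nearly all actives have a fitted effect of over 55% in size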
#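 Toxicity toward the 2HG-producing NT line was scored as %Activity, normalised to DMSO and no-cell wells, from CellTiter-Glo luminescence after 48 hours' treatment.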
# IL-1B inflam inh – qHTS for Inhibitors of Inflammasome Signaling: IL-1-beta AlphaLISA Primary Screen | THP-1 LPS/ATP IL-1B secretion, AlphaLISA, 16 h; stronger effect = lower value | activity change, % at 57.5 µM | 360,000 compounds, 4.7% hits; in the data active = activity change below about -50%; inconclusive = mostly about -30% to -49%
#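 Secreted IL-1B measured by AlphaLISA bead assay after 16 h compound exposure of THP-1 cells; compounds (final up to 57.5 uM) added 1 h before LPS (250 ng/mL) and ATP (1.25 mM) stimulation; lower signal means less secretion.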
# TDP1 cell CPT – qHTS for Inhibitors of human tyrosyl-DNA phosphodiesterase 1 (TDP1): qHTS in cells in presence of CPT. 420,000 compounds, 12% hits. chicken DT40 Tdp1-/-;hTDP1 cells + 20 nM CPT, ATP luminescence, 48 h. Potency, µM (top dose mostly 46.2 µM), for the others: at the highest dose activity change, negative = growth inhibition, usual class: inhibitors. AID 686979, 2013; note: potency is the fitted concentration of half-maximal effect; nearly all actives have a fitted effect of over 55% in size
#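 Chicken DT40 Tdp1-/- cells stably complemented with human TDP1 were seeded at 400 cells/well in medium containing 20 nM camptothecin, exposed to pin-transferred compounds, and grown at 37 °C for at least 48 hr. Viability was read as ATP luminescence.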
# An asterisk follows results filed as active; ? = inconclusive; . = no result shown; [ ] = remark or other dose. Unless noted, calls come from the whole dose curve; as a rule, active = well fitted curve in the direction sought with a large enough effect; inconclusive = small, poorly fitted or top-dose-only effect, or another doubt; inactive = no such curve, though single readings can be large; an effect the other way counts as inactive or inconclusive. Unless noted, % is set by controls: 0 for no effect and ±100 for the full control effect.
SMILES,ALOX12 inh,DT40 TDP1 no CPT,HT1080 IDH1KD tx,HT1080NT lethal,IL-1B inflam inh,TDP1 cell CPT
CN1C[C@@H]2CCCN3CCC[C@@H]([C@H]23)[C@H]1CCCC(=O)Nc1ccc2c(c1)OCCO2,27%,.,.,.,.,.
CC1=C(C(=O)Nc2ccc(C)cc2C)C(c2ccccc2F)n2nc(SCC(=O)c3ccc(C)cc3)nc2N1 (configuration not stated),-21%,15µM*,.,.,.,18µM*
CN1c2cc(C(=O)NCc3ccccc3Cl)ccc2C(=O)N2CCCC21 (configuration not stated),5%,.,.,.,.,.
COc1ccc(NC(=O)C2(C)CCN2C(=O)Cc2ccc(Cl)cc2Cl)cc1OC (configuration not stated),?,21µM*,1%,4%,-19,18µM*
CCOC(=O)c1cc(C)sc1NC(=O)CN1CCN(C(=O)c2ccco2)CC1,?,?,-16%,-7%,0,23µM*
CN(C)c1ccc(-c2cncnc2-n2ccnc2)cc1,40µM*,-23%,.,.,.,?
O=C(Cn1ncc2ccccc2c1=O)NC1CCCc2c1[nH]c1ccccc21 (configuration not stated),28µM*,.,.,.,.,.
N#Cc1cc(-n2ccnc2-c2cc3n(n2)CCCNC3)ccc1N1CCCC1,85%,.,.,.,.,.
CC(C)C(=O)N1CCCC1(C)C(=O)N(C)Cc1cccc2ccccc12 (configuration not stated),-41%,-22%,18%,20%,15,-23%
CCc1ccc2oc(C(=O)NCC(c3ccc(C)o3)N3CCC(C)CC3)cc(=O)c2c1 (configuration not stated),-23%,.,.,.,.,.
Cc1ccc(Sc2ccc(F)cc2)nc1,3%,.,.,.,.,.
COc1ccccc1CNC(=O)c1cnn2c(C)c(Cc3ccc(F)cc3)c(C)nc12,-20%,6.5µM*,.,.,.,5.8µM*
CCCN1CCC(NCc2cn(C)nc2-c2ccc(Oc3ccccc3)cc2)CC1,-10%,4.6µM*,?,?,0,5.2µM*
O=C(c1ccc(F)cc1)N1CCN(CCc2ccncc2)CC1,-19%,-25%,.,.,.,-14%
COc1cc2c(cc1NC(=O)C(C)NCc1ccccc1)oc1ccccc12 (configuration not stated),-7%,16µM*,?,?,-6,?
CCOc1ccc(-n2nc3c(SCCN4CCCC4)nnc(C)c3c2C)cc1,6%,-25%,?,?,-97*,1%
O=S(=O)(c1ccccc1)N1CCC(N(Cc2cccnc2)C2CCOCC2)CC1,44%,.,.,.,.,.
COc1ccc(Nc2c(-c3ccccn3)nc3ccc(Cl)cn23)cc1,-10%,1.6µM*,.,.,.,12µM*
CCOc1ccc(C(=O)N(C)Cc2cc(Br)ccc2OC)cc1OCC,14%,.,.,.,.,.
CC1CCCCN1CC(=O)NCCc1c[nH]c2ccccc12 (configuration not stated),7%,.,.,.,.,.
Cc1cccc(OCC2Cn3c(nc4c3c(=O)[nH]c(=O)n4C)O2)c1 (configuration not stated),-30%,10µM*,-4%,-24%,23,?
CCOc1ccc(-c2cnc(NCc3cccc4ccccc34)n2CCOC)cc1,?,4.6µM*,?,?,-95*,?
